# Test results taken from PubChem BioAssay AID1159580 (chemical genetic matrix, 2015).
# About 2,000 (36%) of roughly 5,500 compounds were called active. Another 18% or so got no clear call; they are omitted. The list shows a part of the results. Unmarked numbers belong to inactive results. Rule as the data show it: active = normalized growth mostly below about 0.91 (no sharp cut-off); inconclusive = no clear call, values can overlap the other calls; inactive = mostly above about 0.92.
# Assay: chemical genetic growth profiling, strain panel (AID 1159580);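 also: tested at 20 µM; growth read once vehicle control cultures reached saturation at 30 °C; 1 = growth at the plate median or of vehicle wells; lower values mean less growth of the strain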
# Details: S. cerevisiae deletion strains, growth OD
# [1] = locus YDL101C, strain DUN1, stronger effect = lower value
# [2] = locus YHR030C, strain SLT2, stronger effect = lower value
# [3] = locus YAR019C, strain CDC15, stronger effect = lower value
# [4] = locus YBL105C, strain PKC1, stronger effect = lower value
# [5] = locus YBR135W, strain CKS1, stronger effect = lower value
# [6] = locus YBR136W, strain MEC1, stronger effect = lower value
# [7] = locus YBR160W, strain CDC28, stronger effect = lower value
# [8] = locus YDL017W, strain CDC7, stronger effect = lower value
# [9] = locus YDL028C, strain MPS1, stronger effect = lower value
# [10] = locus YDL108W, strain KIN28, stronger effect = lower value
# [11] = locus YDL132W, strain cdc53, stronger effect = lower value
# [12] = locus YDL214C, strain PRR2, stronger effect = lower value
# [13] = locus YDR052C, strain DBF4, stronger effect = lower value
# [14] = locus YDR054C, strain cdc34, stronger effect = lower value
# [15] = locus YDR226W, strain ADK1, stronger effect = lower value
# [16] = locus YDR477W, strain SNF1, stronger effect = lower value
# [17] = locus YER123W, strain YCK3, stronger effect = lower value
# [18] = locus YER133W, strain GLC7, stronger effect = lower value
# [19] = locus YFL009W, strain cdc4, stronger effect = lower value
# [20] = locus YFL029C, strain CAK1, stronger effect = lower value
# [21] = locus YFR003C, strain YPI1, stronger effect = lower value
# [22] = locus YFR019W, strain FAB1, stronger effect = lower value
# [23] = locus YFR028C, strain CDC14, stronger effect = lower value
# [24] = locus YGR040W, strain KSS1, stronger effect = lower value
# [25] = locus YGR052W, strain FMP48, stronger effect = lower value
# [26] = locus YGR092W, strain DBF2, stronger effect = lower value
# [27] = locus YHR079C, strain IRE1, stronger effect = lower value
# [28] = locus YHR082C, strain KSP1, stronger effect = lower value
# [29] = locus YHR205W, strain SCH9, stronger effect = lower value
# [30] = locus YIL147C, strain SLN1, stronger effect = lower value
# [31] = locus YJL095W, strain BCK1, stronger effect = lower value
# [32] = locus YJL128C, strain PBS2, stronger effect = lower value
# [33] = locus YJL157C, strain FAR1, stronger effect = lower value
# [34] = locus YJR016C, strain ILV3, stronger effect = lower value
# [35] = locus YJR066W, strain TOR1 (second series), stronger effect = lower value
# [36] = locus YJR066W, strain TOR1, stronger effect = lower value
# [37] = locus YKL048C, strain ELM1, stronger effect = lower value
# [38] = locus YKL067W, strain YNK1, stronger effect = lower value
# [39] = locus YKL101W, strain HSL1, stronger effect = lower value
# [40] = locus YKL193C, strain SDS22, stronger effect = lower value
# [41] = locus YKL203C, strain TOR2, stronger effect = lower value
# [42] = locus YLR113W, strain HOG1, stronger effect = lower value
# [43] = locus YLR133W, strain CKI1, stronger effect = lower value
# [44] = locus YLR403W, strain SFP1, stronger effect = lower value
# [45] = locus YML070W, strain DAK1, stronger effect = lower value
# [46] = locus YMR001C, strain CDC5, stronger effect = lower value
# [47] = locus YMR205C, strain PFK2 (second series), stronger effect = lower value
# [48] = locus YMR277W, strain FCP1, stronger effect = lower value
# [49] = locus YNL006W, strain LST8, stronger effect = lower value
# [50] = locus YNL020C, strain ARK1, stronger effect = lower value
# [51] = locus YNL161W, strain CBK1, stronger effect = lower value
# [52] = locus YNL183C, strain NPR1, stronger effect = lower value
# [53] = locus YNL207W, strain RIO2, stronger effect = lower value
# [54] = locus YNL222W, strain SSU72, stronger effect = lower value
# [55] = locus YNL307C, strain MCK1 (second series), stronger effect = lower value
# [56] = locus YOL078W, strain AVO1, stronger effect = lower value
# [57] = locus YOL136C, strain PFK27, stronger effect = lower value
# [58] = locus YOR061W, strain CKA2, stronger effect = lower value
# [59] = locus YOR119C, strain RIO1, stronger effect = lower value
# [60] = locus YOR231W, strain MKK1, stronger effect = lower value
# [61] = locus YOR329C, strain SCD5, stronger effect = lower value
# [62] = locus YPL031C, strain PHO85, stronger effect = lower value
# [63] = locus YPL153C, strain RAD53, stronger effect = lower value
# [64] = locus YPL204W, strain HRR25, stronger effect = lower value
# [65] = locus YPL209C, strain IPL1, stronger effect = lower value
# [66] = locus YPL256C, strain CLN2, stronger effect = lower value
# [67] = locus YPR025C, strain CCL1, stronger effect = lower value
# [68] = locus YPR106W, strain ISR1, stronger effect = lower value
# [69] = locus YPR111W, strain DBF20, stronger effect = lower value
# [70] = strain NNK1, stronger effect = lower value
# [71] = strain TSCII, stronger effect = lower value
compound,measurement,setting,value
COc1cc(N=Cc2ccc3c(c2)OCO3)c(OC)cc1Cl,normalized growth,"locus YAL013W, strain DEP1, stronger effect = lower value",1.01
same,normalized growth,"locus YBR229C, strain ROT2, stronger effect = lower value",1.01
same,normalized growth,"locus YCL061C, strain MRC1, stronger effect = lower value",1
same,normalized growth,[1],0.984
same,normalized growth,"locus YDR150W, strain NUM1, stronger effect = lower value",0.91
same,normalized growth,"locus YEL061C, strain CIN8, stronger effect = lower value",1.04
same,normalized growth,"locus YGR078C, strain PAC10, stronger effect = lower value",0.994
same,normalized growth,"locus YGR229C, strain SMI1, stronger effect = lower value",1.01
same,normalized growth,[2],0.982
same,normalized growth,"locus YHR087W, strain rtc3, stronger effect = lower value",0.989
same,normalized growth,"locus YJR043C, strain POL32, stronger effect = lower value",1
same,normalized growth,"locus YJR075W, strain HOC1, stronger effect = lower value",0.983
same,normalized growth,"locus YLR039C, strain RIC1, stronger effect = lower value",0.97
same,normalized growth,"locus YLR058C, strain SHM2 (second series), stronger effect = lower value",1
same,normalized growth,"locus YLR085C, strain ARP6, stronger effect = lower value",1.04
same,normalized growth,"locus YLR262C, strain YPT6, stronger effect = lower value",0.99
same,normalized growth,"locus YML094W, strain GIM5, stronger effect = lower value",1.02
same,normalized growth,"locus YMR219W, strain ESC1, stronger effect = lower value",0.991
same,normalized growth,"locus YMR263W, strain SAP30, stronger effect = lower value",0.939
same,normalized growth,"locus YMR307W, strain GAS1, stronger effect = lower value",1.05
same,normalized growth,"locus YNL128W, strain TEP1, stronger effect = lower value",1.01
same,normalized growth,"locus YNL153C, strain GIM3, stronger effect = lower value",0.988
same,normalized growth,"locus YNL298W, strain CLA4 (second series), stronger effect = lower value",1.01
same,normalized growth,"locus YNL322C, strain KRE1, stronger effect = lower value",1
same,normalized growth,"locus YNR030W, strain Alg12, stronger effect = lower value",1.01
same,normalized growth,"locus YPL055C, strain LGE1, stronger effect = lower value",0.998
same,normalized growth,"locus YPL241C, strain CIN2, stronger effect = lower value",1.02
same,normalized growth,"locus YPR135W, strain CTF4, stronger effect = lower value",0.973
COc1cc(C(=O)Oc2c(Cl)cc(Cl)cc2C=Nc2cccc(C(F)(F)F)c2)cc(OC)c1OC,normalized growth,[3],0.977
same,normalized growth,[4],0.976
same,normalized growth,[5],0.971
same,normalized growth,[6],0.973
same,normalized growth,[7],0.968
same,normalized growth,[8],0.974
same,normalized growth,[9],0.962
same,normalized growth,[1],0.986
same,normalized growth,[10],0.966
same,normalized growth,[11],0.963
same,normalized growth,[12],0.627 (active)
same,normalized growth,[13],0.983
same,normalized growth,[14],0.959
same,normalized growth,[15],0.965
same,normalized growth,[16],0.589 (active)
same,normalized growth,[17],0.422 (active)
same,normalized growth,[18],0.585 (active)
same,normalized growth,[19],0.957
same,normalized growth,[20],0.978
same,normalized growth,[21],0.972
same,normalized growth,[22],0.702 (active)
same,normalized growth,[23],0.951
same,normalized growth,[24],0.636 (active)
same,normalized growth,[25],0.556 (active)
same,normalized growth,[26],0.308 (active)
same,normalized growth,[2],0.363 (active)
same,normalized growth,[27],0.388 (active)
same,normalized growth,[28],0.484 (active)
same,normalized growth,[29],0.465 (active)
same,normalized growth,[30],0.972
same,normalized growth,[31],0.421 (active)
same,normalized growth,[32],0.917
same,normalized growth,[33],0.617 (active)
same,normalized growth,[34],0.986
same,normalized growth,[35],0.775
same,normalized growth,[36],0.368 (active)
same,normalized growth,[37],0.78 (active)
same,normalized growth,[38],0.605 (active)
same,normalized growth,[39],0.648 (active)
same,normalized growth,[40],0.971
same,normalized growth,[41],0.693 (active)
same,normalized growth,[42],0.488 (active)
same,normalized growth,[43],0.626 (active)
same,normalized growth,[44],0.473 (active)
same,normalized growth,[45],0.583 (active)
same,normalized growth,[46],0.975
same,normalized growth,[47],0.656 (active)
same,normalized growth,[48],0.97
same,normalized growth,[49],0.981
same,normalized growth,[50],0.594 (active)
same,normalized growth,[51],0.977
same,normalized growth,[52],0.497 (active)
same,normalized growth,[53],0.982
same,normalized growth,[54],0.969
same,normalized growth,[55],0.555 (active)
same,normalized growth,[56],0.969
same,normalized growth,[57],0.548 (active)
same,normalized growth,[58],0.576 (active)
same,normalized growth,[59],0.597 (active)
same,normalized growth,[60],0.465 (active)
same,normalized growth,[61],0.978
same,normalized growth,[62],0.574 (active)
same,normalized growth,[63],0.578 (active)
same,normalized growth,[64],0.562 (active)
same,normalized growth,[65],0.976
same,normalized growth,[66],0.443 (active)
same,normalized growth,[67],0.966
same,normalized growth,[68],0.965
same,normalized growth,[69],0.931
same,normalized growth,[70],0.98
same,normalized growth,[71],0.967
COc1cc(N=Cc2cc(Cl)cc(Cl)c2OC(=O)c2cc(OC)c(OC)c(OC)c2)c(OC)cc1Cl,normalized growth,[3],0.965
same,normalized growth,[4],0.977
same,normalized growth,[5],0.969
same,normalized growth,[6],0.974
same,normalized growth,[7],0.968
same,normalized growth,[8],0.981
same,normalized growth,[9],0.959
same,normalized growth,[1],0.962
same,normalized growth,[10],0.945
same,normalized growth,[11],0.966
same,normalized growth,[12],0.369 (active)
same,normalized growth,[13],0.989
same,normalized growth,[14],0.98
same,normalized growth,[15],0.947
same,normalized growth,[16],0.31 (active)
same,normalized growth,[17],0.212 (active)
same,normalized growth,[18],0.398 (active)
same,normalized growth,[19],0.956
same,normalized growth,[20],0.971
same,normalized growth,[21],0.975
same,normalized growth,[22],0.34 (active)
same,normalized growth,[23],0.962
same,normalized growth,[24],0.381 (active)
same,normalized growth,[25],0.235 (active)
same,normalized growth,[26],0.183 (active)
same,normalized growth,[2],0.145 (active)
same,normalized growth,[27],0.161 (active)
same,normalized growth,[28],0.176 (active)
same,normalized growth,[29],0.202 (active)
same,normalized growth,[30],0.977
same,normalized growth,[31],0.177 (active)
same,normalized growth,[32],0.937
same,normalized growth,[33],0.32 (active)
same,normalized growth,[34],0.987
same,normalized growth,[35],0.463 (active)
same,normalized growth,[36],0.148 (active)
same,normalized growth,[37],0.458 (active)
same,normalized growth,[38],0.392 (active)
same,normalized growth,[39],0.346 (active)
same,normalized growth,[40],0.972
same,normalized growth,[41],0.345 (active)
same,normalized growth,[42],0.243 (active)
same,normalized growth,[43],0.354 (active)
same,normalized growth,[44],0.244 (active)
same,normalized growth,[45],0.317 (active)
same,normalized growth,[46],0.963
same,normalized growth,[47],0.421 (active)
same,normalized growth,[48],0.954
same,normalized growth,[49],0.982
same,normalized growth,[50],0.335 (active)
same,normalized growth,[51],0.98
same,normalized growth,[52],0.235 (active)
same,normalized growth,[53],0.977
same,normalized growth,[54],0.958
same,normalized growth,[55],0.238 (active)
same,normalized growth,[56],0.969
same,normalized growth,[57],0.273 (active)
same,normalized growth,[58],0.346 (active)
same,normalized growth,[59],0.307 (active)
same,normalized growth,[60],0.207 (active)
same,normalized growth,[61],0.981
same,normalized growth,[62],0.292 (active)
same,normalized growth,[63],0.279 (active)
same,normalized growth,[64],0.312 (active)
same,normalized growth,[65],0.977
same,normalized growth,[66],0.215 (active)
same,normalized growth,[67],0.974
same,normalized growth,[68],0.962
same,normalized growth,[69],0.943
same,normalized growth,[70],0.98
same,normalized growth,[71],0.96
